# Source: patent US20030180744, “High affinity oligonucleotide ligands to growth factors” (GILEAD SCIENCES, INC., published 2003)
# Columns and labels:
# Assay in all cases: filter; Kd target / Kd hKGF
# [1] = target: bFGF (Homo sapiens, UniProt P09038 P09038:143-288); settings: tags: R&D Systems; pseudoknot; ssRNA; 2'-F pyrimidines
# [2] = target: aFGF (Homo sapiens, UniProt P05230 P05230:16-155); settings: tags: R&D Systems; pseudoknot; ssRNA; 2'-F pyrimidines
# [3] = target: T1, KGF (rat) (Rattus norvegicus, UniProt Q02195 Q02195:32-194); settings: tags: QED Advanced Research Technologies; pseudoknot; ssRNA; 2'-F pyrimidines
# T1 sequence: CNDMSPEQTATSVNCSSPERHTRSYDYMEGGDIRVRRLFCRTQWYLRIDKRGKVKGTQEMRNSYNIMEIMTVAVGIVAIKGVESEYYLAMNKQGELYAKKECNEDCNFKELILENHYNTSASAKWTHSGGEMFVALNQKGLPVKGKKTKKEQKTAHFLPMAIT
# Sequence of bFGF (P09038 143-288, one chain of several): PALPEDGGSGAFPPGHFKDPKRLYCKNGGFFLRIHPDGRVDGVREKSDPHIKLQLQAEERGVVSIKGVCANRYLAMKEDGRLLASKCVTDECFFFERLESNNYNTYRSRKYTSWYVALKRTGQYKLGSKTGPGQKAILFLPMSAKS
# Sequence of aFGF (P05230 16-155, one chain of several): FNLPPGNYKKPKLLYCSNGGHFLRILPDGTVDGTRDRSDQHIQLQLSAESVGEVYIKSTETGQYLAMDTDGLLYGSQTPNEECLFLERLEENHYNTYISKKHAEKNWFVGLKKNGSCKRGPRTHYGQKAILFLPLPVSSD
sequence,measurement,setting,value
GGGAGGACGAUGCGGUGGUCUCCCAAUUCUAAACUUUCUCCAUCGUAUCUGGGCCAGACGACUCGCCCGA,binding signal,[1],1070
same,binding signal,[2],38600
same,binding signal,[3],1250
